Measured values from the supplement of paper PMC9694430.

Tests used:
Test in all cases: thermal shift delta Tm vs DMSO control; higher = stronger stabilization (binding)
Settings in all cases: 12.5 µM; protein concentration 2 µM
[1] = system: LOC_OS02G45750-cb003
Outline: (§1)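 The melting temperature shift given here is a triplicate mean, measured against protein that received only DMSO. Melting temperatures came from Boltzmann fits of differential scanning fluorimetry data on E. coli-expressed, purified rice kinase domain constructs. Each 19.5 μl well contained 2 μM kinase, 100 mM potassium phosphate pH 7.5, 150 mM NaCl, 10% glycerol, 5 × SYPRO Orange and compound in DMSO. Plates were scanned from 25°C to 95°C at 0.05°C/s.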

[2] = system: LOC_OS02G54510-cb004
Outline: as §1

[3] = system: LOC_OS03G04050-cb001
Outline: as §1

[4] = system: LOC_OS03G12390-cb001
Outline: as §1

[5] = system: LOC_OS03G27990-cb004
Outline: as §1

[6] = system: LOC_OS03G50450-cb001
Outline: as §1

[7] = system: LOC_OS03G50810-cb003
Outline: as §1

[8] = system: LOC_OS04G35114-cb001
Outline: as §1

[9] = system: T1, LOC_OS04G38480-cb003
T1 sequence (whole entry): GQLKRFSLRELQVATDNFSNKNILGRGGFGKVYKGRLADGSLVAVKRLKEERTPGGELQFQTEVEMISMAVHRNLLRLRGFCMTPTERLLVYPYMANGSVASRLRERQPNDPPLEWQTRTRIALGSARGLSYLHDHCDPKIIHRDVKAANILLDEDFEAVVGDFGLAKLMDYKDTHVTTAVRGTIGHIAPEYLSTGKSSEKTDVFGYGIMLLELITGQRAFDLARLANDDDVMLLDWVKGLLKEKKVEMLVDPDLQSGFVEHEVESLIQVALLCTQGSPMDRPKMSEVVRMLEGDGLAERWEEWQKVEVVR
Outline: as §1

[10] = system: T2, LOC_OS04G41100-cb001
T2 sequence (whole entry): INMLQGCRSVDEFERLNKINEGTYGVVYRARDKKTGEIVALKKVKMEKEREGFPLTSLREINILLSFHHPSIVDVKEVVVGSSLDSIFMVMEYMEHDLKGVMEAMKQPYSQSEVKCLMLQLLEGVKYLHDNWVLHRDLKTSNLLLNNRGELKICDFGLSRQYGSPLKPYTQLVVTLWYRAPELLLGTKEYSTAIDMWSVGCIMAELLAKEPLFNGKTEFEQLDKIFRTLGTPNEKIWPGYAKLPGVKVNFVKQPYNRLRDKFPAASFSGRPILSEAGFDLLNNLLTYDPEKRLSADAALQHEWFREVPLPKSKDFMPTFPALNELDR
Outline: as §1

[11] = system: LOC_OS04G57630-cb004
Outline: as §1

[12] = system: LOC_OS05G07850-cb002
Outline: as §1

[13] = system: LOC_OS05G16824-cb004
Outline: as §1

[14] = system: LOC_OS05G28520-cb001
Outline: as §1

[15] = system: LOC_OS05G30820-cb001
Outline: as §1

[16] = system: LOC_OS05G43570-cb004
Outline: as §1

[17] = system: LOC_OS06G16330-cb003
Chain of LOC_OS06G16330-cb003 (as listed by the source): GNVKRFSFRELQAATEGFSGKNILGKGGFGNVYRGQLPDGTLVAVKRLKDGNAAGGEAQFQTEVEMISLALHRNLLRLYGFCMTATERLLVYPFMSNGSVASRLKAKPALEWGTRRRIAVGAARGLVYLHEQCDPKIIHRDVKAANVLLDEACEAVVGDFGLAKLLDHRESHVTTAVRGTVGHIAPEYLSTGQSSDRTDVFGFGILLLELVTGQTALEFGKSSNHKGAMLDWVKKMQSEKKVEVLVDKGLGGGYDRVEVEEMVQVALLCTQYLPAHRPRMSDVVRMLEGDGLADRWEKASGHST
Outline: as §1

[18] = system: T3, LOC_OS06G22820-cb001
T3 sequence (whole entry): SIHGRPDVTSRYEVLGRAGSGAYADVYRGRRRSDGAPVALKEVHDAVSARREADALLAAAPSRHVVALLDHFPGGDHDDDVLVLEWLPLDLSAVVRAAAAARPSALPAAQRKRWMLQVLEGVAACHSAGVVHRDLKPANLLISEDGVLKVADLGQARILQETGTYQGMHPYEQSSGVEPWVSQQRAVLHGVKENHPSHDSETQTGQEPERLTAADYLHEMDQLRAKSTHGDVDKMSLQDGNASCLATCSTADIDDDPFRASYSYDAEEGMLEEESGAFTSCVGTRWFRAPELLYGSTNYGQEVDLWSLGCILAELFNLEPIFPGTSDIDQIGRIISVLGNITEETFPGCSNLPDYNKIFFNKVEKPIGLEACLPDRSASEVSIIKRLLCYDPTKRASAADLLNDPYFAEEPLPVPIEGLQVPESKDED
Outline: as §1

[19] = system: LOC_OS07G06570-cb004
Outline: as §1

[20] = system: LOC_OS07G07230-cb001
Outline: as §1

SMILES	thermal shift delta Tm [1]	thermal shift delta Tm [2]	thermal shift delta Tm [3]	thermal shift delta Tm [4]	thermal shift delta Tm [5]	thermal shift delta Tm [6]	thermal shift delta Tm [7]	thermal shift delta Tm [8]	thermal shift delta Tm [9]	thermal shift delta Tm [10]	thermal shift delta Tm [11]	thermal shift delta Tm [12]	thermal shift delta Tm [13]	thermal shift delta Tm [14]	thermal shift delta Tm [15]	thermal shift delta Tm [16]	thermal shift delta Tm [17]	thermal shift delta Tm [18]	thermal shift delta Tm [19]	thermal shift delta Tm [20]
O=c1cc(-c2ccccc2)oc2c(O)c(O)ccc12 [7,8-Dihydroxyflavone]	1.01 °C	0.54 °C	1.54 °C	0.5 °C	0.49 °C	0.77 °C	0.46 °C	-0.74 °C	0.33 °C	-0.06 °C	-0.51 °C	1.25 °C	-6.61 °C	2.12 °C	1.22 °C	1.47 °C	1.88 °C	1.1 °C	3.28 °C	0.94 °C
CCn1c(C(=O)N(C2CC2)C2CC2)cc2c3c(ncn3C)c(Nc3cc(C)n(C)n3)nc21	1.23 °C	0.33 °C	0.44 °C	1.55 °C	0.13 °C	0.66 °C	1.38 °C	2.5 °C	1.2 °C	0.58 °C	0.17 °C	6.42 °C	2.92 °C	0.88 °C	0.47 °C	0.51 °C	2.11 °C	0.64 °C	1.49 °C	0.76 °C
O=c1sn(-c2cccc3ccccc23)c(=O)n1Cc1ccccc1 [Tideglusib]	0 °C	0.35 °C	0.13 °C	-1.57 °C	0.89 °C	0.32 °C	-0.5 °C	2.38 °C	0.78 °C	0.34 °C	-0.25 °C	-3.79 °C	-13.5 °C	0.99 °C	0.39 °C	0.01 °C	0.99 °C	0.6 °C	1 °C	0.27 °C
Cn1nccc1Nc1nccc(-c2ccn([C@H](CO)c3ccc(Cl)c(F)c3)c(=O)c2)n1	0.71 °C	0.28 °C	0.29 °C	2.16 °C	0.03 °C	0.11 °C	-0.12 °C	0.45 °C	0.14 °C	2.7 °C	0.08 °C	2.78 °C	-3.01 °C	1.03 °C	0.26 °C	0.16 °C	0.19 °C	0.56 °C	1.22 °C	0.87 °C
C[C@@H]1COCCN1c1cc(=O)n2c(n1)N(Cc1cncc(Cl)c1)[C@H](C(F)(F)F)CC2	0.59 °C	0.31 °C	0.37 °C	0.19 °C	0.22 °C	0.04 °C	0.46 °C	0.41 °C	1.55 °C	0.39 °C	0.52 °C	-0.08 °C	-0.52 °C	1.37 °C	0.35 °C	0.36 °C	-0.04 °C	0.75 °C	1.02 °C	-0.12 °C
CN(C)C/C=C/C(=O)Nc1cc2c(Nc3ccc(F)c(Cl)c3)ncnc2cc1O[C@H]1CCOC1 [Afatinib (BIBW2992)]	0.69 °C	-0.42 °C	0.26 °C	1.35 °C	0.99 °C	0.05 °C	0.86 °C	4.16 °C	0.66 °C	0.51 °C	-0.38 °C	7.09 °C	0.09 °C	0.25 °C	0.35 °C	0.5 °C	1 °C	0.48 °C	0.78 °C	0.57 °C
Cc1cccc(Nc2nc(NC3CCCCC3N)ncc2C(N)=O)c1 (stereo not given)	0.65 °C	1.67 °C	0.03 °C	2.43 °C	3.15 °C	4.23 °C	1.34 °C	0.3 °C	1.83 °C	0.73 °C	0.83 °C	7.79 °C	5.17 °C	0.36 °C	2.02 °C	0.63 °C	6.85 °C	0.81 °C	1.04 °C	0.47 °C
C=CC(=O)Nc1ccc(CN2C(=O)N(c3cc(OC)cc(OC)c3)Cc3cnc(Nc4ccc(N5CCN(C)CC5)cc4)nc32)cc1	1.47 °C	1.08 °C	0.74 °C	0.1 °C	0.49 °C	0.33 °C	0.75 °C	1.29 °C	2.8 °C	0.83 °C	7.31 °C	0.75 °C	1.16 °C	1.83 °C	0.78 °C	0.66 °C	2.37 °C	0.84 °C	2.63 °C	1.29 °C
Nc1cc(C(F)(F)F)c(-c2cc(N3CCOCC3)nc(N3CCOCC3)n2)cn1 [Buparlisib (BKM120, NVP-BKM120)]	0.32 °C	-0.07 °C	0.3 °C	-0.03 °C	0.23 °C	0.11 °C	0.38 °C	0.31 °C	0.85 °C	0.22 °C	0.52 °C	0.95 °C	-3.32 °C	0.28 °C	0.66 °C	0.71 °C	0.02 °C	0.75 °C	0.64 °C	-0.59 °C
Cc1cc(Nc2cc(N)ncn2)c(=O)n2c1C(=O)NC21CCCCC1	0.8 °C	0.09 °C	0.28 °C	0.13 °C	0.19 °C	0.47 °C	0.4 °C	0.45 °C	0.09 °C	0.53 °C	0.21 °C	5.64 °C	1.99 °C	-0.15 °C	0.03 °C	0.05 °C	0.4 °C	0.25 °C	0.6 °C	0.71 °C
COc1ccc(-c2cc3c(C)nc(N)nc3n([C@H]3CC[C@H](OCCO)CC3)c2=O)cn1	0.52 °C	0.05 °C	0.5 °C	0.41 °C	0.17 °C	0.14 °C	0.45 °C	0.77 °C	1.08 °C	0.32 °C	0.78 °C	0.06 °C	-1.05 °C	0.57 °C	0.75 °C	0.65 °C	-0.03 °C	0.69 °C	1.04 °C	0.01 °C
CC(C)NC[C@@H](C(=O)N1CCN(c2ncnc3c2[C@H](C)C[C@H]3O)CC1)c1ccc(Cl)cc1 [Ipatasertib (GDC-0068)]	0.72 °C	0.15 °C	0.65 °C	-0.37 °C	0.47 °C	1.15 °C	0.45 °C	0.7 °C	1.01 °C	0.07 °C	-0.05 °C	0.18 °C	-3.22 °C	0.5 °C	0.46 °C	0.17 °C	-0.53 °C	0.38 °C	1.25 °C	0.21 °C
